Results reported in PubChem BioAssay (Tox21).
Records with an inconclusive call do not appear. A call without a number means that no potency is given here. The source made the active and inactive calls. Unless noted, the call rests on the fitted dose curve; in most records, active means well fitted curve in the direction sought with a large enough effect in the repeat runs; inconclusive means weak or mixed curves; inactive means no such curve, though single readings can be large; an effect the other way counts as inactive or inconclusive.

Columns and labels:
[1] = qHTS assay to identify small molecule agonists of the vitamin D receptor (VDR) signaling pathway - cell viability counter screen (AID 743224); further: nearly all actives have a fitted effect of over 50% in size; further: potency means the concentration at half of the fitted maximal effect
Procedure, shortened: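 Plated VDR-bla cells (4 h, 37C) received compound, incubated 16 h, then LiveBLAzer substrate 2 h RT; CellTiter-Glo added afterwards, luminescence read at 30 min.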

[2] = qHTS assay to identify small molecule antagonists of the vitamin D receptor (VDR) signaling pathway - cell viability counter screen (AID 743225); further: nearly all actives have a fitted effect of over 50% in size; further: potency means the concentration at half of the fitted maximal effect
Procedure, shortened: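 VDR-bla HEK 293T cells, 4 h pre-incubation at 37C, then compound plus 1-alpha,25-dihydroxyvitamin D3 (3 nM final) for 16 h. After the beta-lactamase FRET read, CellTiter-Glo was added to the same wells; luminescence after 30 min at room temperature.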

[3] = qHTS assay to identify small molecule agonists of the NFkB signaling pathway - cell viability counter screen (AID 1159515; calls by dose curve; further: nearly all actives have a fitted effect of over 55% in size; further: potency means the concentration at half of the fitted maximal effect)
Procedure, shortened: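 Using the same wells as the NFkB reporter read, ME-180 NFkB-bla cells given compounds for 5 hr were assessed for viability via CellTiter-Glo, with luminescence taken after a 30 min room-temperature incubation.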

[4] = qHTS assay to identify small molecule agonists of the endoplasmic reticulum stress response signaling pathway (AID 1159516; active means well fitted activation curve with a large enough effect in the signal ratio in the repeat runs, not every such curve was filed as active; the % refers to the signal ratio)
Procedure, shortened: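 An ESRE-bla HeLa cell assay: compounds were pin-transferred from DMSO onto overnight-plated cells and left 5 hr at 37 C. Substrate was then loaded for 2 hr at room temperature before reading fluorescence at 460 nm and 530 nm.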

[5] = qHTS assay to identify small molecule antagonists of the retinoid-related orphan receptor gamma (ROR-gamma) signaling pathway - cell viability counter screen (AID 1159520); further: nearly all actives have a fitted effect of over 50% in size
Procedure, shortened: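 Tet-on ROR gamma CHO cells were given compounds for 2 hr, then doxycycline hyclate at 1 uM final, and incubated 16 hr at 37 C. Viability was measured as ATP content by CellTiter-Glo luminescence.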

[6] = qHTS assay to identify small molecule agonists of the AP-1 signaling pathway - cell viability counter screen (AID 1159525; calls by dose curve; further: nearly all actives have a fitted effect of over 55% in size; further: potency means the concentration at half of the fitted maximal effect)
Procedure, shortened: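 AP-1-bla ME-180 cells in Opti-MEM with 0.5% dialyzed FBS, compound exposure 5 h at 37 C in 15-point titration. Viability read in the same wells as ATP content by CellTiter-Glo luminescence, normalised to tetra-n-octylammonium bromide and DMSO controls.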

[7] = molecular target: Retinoic acid receptor RXR-alpha (Homo sapiens) (UniProt P19793); assay: qHTS assay to identify small molecule agonists of the RXR signaling pathway (AID 1159527; calls by dose curve; further: nearly all actives have a fitted effect of over 35% in size)
Chain of Retinoic acid receptor RXR-alpha (Homo sapiens) (P19793 whole entry, looked up): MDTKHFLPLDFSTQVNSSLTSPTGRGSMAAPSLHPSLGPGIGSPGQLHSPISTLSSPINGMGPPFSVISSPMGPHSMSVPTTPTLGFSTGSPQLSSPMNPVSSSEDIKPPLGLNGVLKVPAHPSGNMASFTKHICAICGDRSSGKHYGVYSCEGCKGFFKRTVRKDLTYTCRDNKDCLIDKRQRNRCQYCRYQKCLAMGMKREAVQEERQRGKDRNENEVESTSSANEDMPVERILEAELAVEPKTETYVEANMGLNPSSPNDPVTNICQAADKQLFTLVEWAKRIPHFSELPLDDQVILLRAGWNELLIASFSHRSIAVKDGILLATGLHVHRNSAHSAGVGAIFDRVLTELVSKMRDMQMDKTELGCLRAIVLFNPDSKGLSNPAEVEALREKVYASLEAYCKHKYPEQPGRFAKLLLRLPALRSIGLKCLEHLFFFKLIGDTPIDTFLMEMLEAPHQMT
Procedure, shortened: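 GeneBLAzer RXR-alpha-UAS-bla HEK 293T cells in medium with 2% charcoal-stripped FBS, pre-incubated 5 hr at 37 C, then exposed to compounds 16 hr. Beta-lactamase reporter read by FRET substrate, 2 hr room temperature, 460/530 nm emission.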

[8] = qHTS assay to identify small molecule agonists of the RXR signaling pathway - cell viability counter screen (AID 1159529); further: nearly all actives have a fitted effect of over 50% in size; further: potency means the concentration at half of the fitted maximal effect
Procedure, shortened: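 RXR-alpha-UAS-bla HEK 293T cells in medium with 2% charcoal-stripped FBS were preincubated 5 hr, then exposed to compounds for 16 hr at 37 C. Viability was read as CellTiter-Glo luminescence after 30 min at room temperature.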

[9] = qHTS assay to identify small molecule antagonists of the retinoid acid receptor (RAR) signaling pathway - cell viability counter screen (AID 1159551); further: nearly all actives have a fitted effect of over 35% in size; further: potency means the concentration at half of the fitted maximal effect
Procedure, shortened: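 Retinol-stimulated (1 uM final) C3RL4 cells, compound 6 h, 37 C; readout CellTiter-Glo luminescence (ATP) after 30 min RT incubation.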

[10] = qHTS assay to identify small molecule antagonists of the retinoic acid receptor (RAR) signaling pathway (AID 1159552; further: nearly all actives have a fitted effect of over 50% in size; further: potency means the concentration at half of the fitted maximal effect)
Procedure, shortened: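 RARE-luc C3RL4 cells; cpds + 1 uM (final) retinol, 6 hr, 37 C/5% CO2; luciferase reagent, 30 min RT, luminescence readout. Inhibitors of retinol-driven signal scored.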

[11] = qHTS assay to identify small molecule agonists of the retinoic acid receptor (RAR) signaling pathway (AID 1159553); settings: C3RL4 RARE luciferase reporter, agonist, 6 h; activation: at 73.3 µM (top of the series) unless noted; further: potency means the concentration at half of the fitted maximal effect
Procedure, shortened: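 Reporter readout comes from luciferase under RARE control in C3RL4 cells; compound exposure lasts 6 hr at 37 C in 5% CO2, and luminescence is recorded following a 30 min room-temperature incubation with reagent.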

[12] = qHTS assay to identify small molecule agonists of the AP-1 signaling pathway (AID 1159526; calls by dose curve; further: potency means the concentration at half of the fitted maximal effect)
[13] = qHTS assay to identify small molecule antagonists of the estrogen related receptor (ERR) signaling pathway - cell viability counter screen (AID 1224818);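 further: viability measured after 17.5 h of compound exposure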
Procedure, shortened: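 After a 6 h pre-incubation, ERR cells were dosed by pin tool with compounds, positive/negative controls or DMSO alone. Following 17.5 h at 37 C and 30 min with CellTiter-Fluor, fluorescence was recorded.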

[14] = qHTS assay to identify small molecule antagonists of the estrogen related receptor (ERR) signaling pathway (AID 1224819)
Procedure, shortened: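 Luminescence readout (One-Glo, 30 min, RT) of ERR cell line after 18 h compound exposure at 37 C; cells seeded 2,000/well, pre-incubated 6 h, compounds pinned from DMSO stocks.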

[15] = qHTS assay to identify small molecule agonists of the estrogen related receptor (ERR) signaling pathway (AID 1224820)
Procedure, shortened: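 ERR reporter cell line (from NTP), 2,000 cells/well, incubated 6 h before compound addition, then 18 h at 37 C. Luminescence measured 30 min after One-Glo reagent at room temperature.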

[16] = test system: estrogen-related receptor alpha (ERRalpha) with PGC-1alpha coactivator, human; assay: qHTS assay to identify small molecule antagonists of the estrogen related receptor signaling pathway with the pleiotropic PPARgamma coactivator (PGC) (AID 1224821; calls by dose curve)
Procedure, shortened: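 PGC/ERR reporter cell line, plated 6 h before compound addition, then exposed 18 h at 37 °C. Luciferase activity read by luminescence 30 min after One-Glo addition; decrease indicates antagonism.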

[17] = qHTS assay to identify small molecule antagonists of the estrogen related receptor signaling pathway with the pleiotropic PPARgamma coactivator (PGC) cell viability counter screen (AID 1224822;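 further: viability read after 17.5 h compound exposure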)
Procedure, shortened: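 PGC/ERR cells were plated at 2,000 per well and allowed 6 h to settle before compound addition. Following 17.5 h at 37 C, CellTiter-Fluor reagent was added and fluorescence was read 30 min later.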

[18] = qHTS assay to identify small molecule agonists of the estrogen related receptor signaling pathway with the pleiotropic PPARgamma coactivator (PGC) (AID 1224823)
Procedure, shortened: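 PGC/ERR reporter cells seeded 6 h, then exposed to compounds (23 nL in DMSO) for 18 h at 37 C. One-Glo luciferase luminescence read after 30 min at room temperature.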

Row | SMILES | Potency [1] | Potency [2] | Potency [3] | Potency [4] | Potency [5] | Potency [6] | Potency [7] | Potency [8] | Potency [9] | Potency [10] | Potency [11] | Potency [12] | outcome [13] | Potency [14] | outcome [15] | Potency [16] | Potency [17] | outcome [18]
1 | Nc1nc(-c2ccccc2)cs1 | inactive | inactive | inactive | inactive | inactive | inactive | inactive | inactive |  |  |  |  |  |  |  |  |  | 
2 | O=C1CCc2ccc(OCCCCN3CCN(c4cccc(Cl)c4Cl)CC3)cc2N1 | 11.9 µM (active) | 10.7 µM (active) | 26.8 µM (active) | inactive | inactive | inactive |  | 23.9 µM (active) | inactive | inactive | inactive |  |  |  |  |  |  | 
3 | c1cnccn1 | inactive | inactive | inactive | inactive | inactive | inactive | inactive | inactive | inactive | inactive | inactive | inactive |  |  |  |  |  | 
4 | CC(C)NC[C@@H](O)COc1ccc(CC(N)=O)cc1 | inactive | inactive | inactive | inactive | inactive | inactive |  | inactive | inactive |  | inactive | inactive |  |  |  |  |  | 
5 | C=Cc1cccc(C)c1 | inactive | inactive | inactive | inactive | inactive | inactive | inactive | inactive | inactive | inactive | inactive | inactive |  |  |  |  |  | 
6 | CN1CCC[C@@H]1CCO[C@](C)(c1ccccc1)c1ccc(Cl)cc1 |  |  | 21.3 µM (active) | inactive | inactive | inactive |  | 8.49 µM (active) | inactive |  |  |  |  |  |  |  |  | 
7 | CC(C)(C)c1csc(-c2cc3cc(OCc4ccccc4CC(=O)O)ccc3o2)n1 |  |  | inactive | inactive |  |  |  |  |  | inactive | inactive |  |  |  |  |  |  | 
8 | Cc1ccc(O)c(N)c1 | 19.5 µM (active) | inactive | inactive | inactive | inactive | inactive |  | inactive | inactive | inactive | 21.7 µM (active) | 55 µM (active) |  |  |  |  |  | 
9 | Cc1cccc2cccnc12 | inactive | inactive | inactive | inactive | inactive | inactive | inactive | inactive | inactive | inactive | inactive | inactive |  |  |  |  |  | 
10 | CCC(=O)OC(=O)CC | inactive | inactive | inactive | inactive | inactive | inactive |  | 43.3 µM (active) | inactive | inactive | inactive | inactive |  |  |  |  |  | 
11 | O=C(Nc1ccc2c(O)c(N=Nc3ccc(N=Nc4ccc(S(=O)(=O)O)cc4)cc3)c(S(=O)(=O)O)cc2c1)c1ccccc1 | inactive | inactive | inactive | inactive |  | inactive | inactive | inactive | 24.3 µM (active) |  | inactive |  |  |  |  |  |  | 
12 | CC[N+](CC)(CC)CCOc1ccc(/C=C/c2ccccc2)cc1 | inactive | inactive | inactive | inactive | inactive |  |  | inactive | inactive |  | inactive | inactive | inactive | 8.74 µM (active) | inactive | 12.3 µM (active) | inactive | inactive
13 | CCOC(=O)c1ccc(C2CCC(NC[C@H](O)COc3ccc(O)c(NS(C)(=O)=O)c3)CC2)cc1 (stereo partly drawn) | 40.3 µM (active) | 35.9 µM (active) | inactive | inactive | inactive |  |  | 10.1 µM (active) | inactive | 56.4 µM (active) | inactive |  |  |  |  |  |  | 
14 | CCN(CC)c1ccc2c(-c3ccc(S(=O)(=O)O)cc3S(=O)(=O)[O-])c3ccc(=[N+](CC)CC)cc-3oc2c1 |  |  | inactive | inactive |  |  | inactive | inactive | 31.6 µM (active) |  | inactive | inactive |  |  |  |  |  | 
15 | C#C[C@]1(O)CC[C@H]2[C@@H]3[C@H](C)CC4=C(CCC(=O)C4)[C@H]3CC[C@@]21C | inactive | inactive | inactive | inactive | inactive | inactive |  | inactive | inactive | 29.8 µM (active) | inactive | inactive |  |  |  |  |  | 
16 | CCN(CC)C(=O)c1cc(S(=O)(=O)Cc2ccccc2)c(N2CCC(c3ccccc3)CC2)cc1N(CC)CCN(C)C |  | 17.2 µM (active) | 21.6 µM (active) | inactive |  | 17.2 µM (active) |  | 15.3 µM (active) |  | 21.4 µM (active) | inactive |  |  |  |  |  |  | 
17 | Clc1ccnc(Cl)n1 | inactive | inactive | inactive | inactive | inactive | inactive | inactive | inactive | inactive | inactive |  | inactive |  |  |  |  |  | 
18 | CC(=O)CC(=O)Nc1ccc(S(=O)(=O)O)cc1 | inactive | inactive | inactive | inactive | inactive | inactive | inactive | inactive | inactive |  |  | inactive |  |  |  |  |  | 
19 | CC(C)CCCCCOC(=O)CCS | inactive | inactive | inactive | inactive | inactive |  |  | inactive | inactive | inactive | inactive | inactive |  |  |  |  |  | 
20 | CCN1C(=O)c2ccccc2C1Nc1ccc(OCCN2CCCCC2)cc1 (stereo not drawn) | inactive | inactive | inactive | inactive | inactive | inactive | inactive | inactive | inactive | inactive | inactive | inactive |  |  |  |  |  | 
21 | C=CC(=O)OCCOC(=O)C=C | inactive | inactive | inactive | inactive | inactive | inactive |  | inactive | inactive | inactive | inactive | inactive |  |  |  |  |  | 
